# Unmarked numbers belong to inactive results.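 The calls were made as follows: active = AUC reduced over 20% with Padj below 0.05 in at least 2 of 3 replicates; inactive = otherwise.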
# Key:
# Assay in all cases: growth AUC relative to DMSO control (median of replicates) (fraction); higher = more growth (less inhibition), active = hit call of the paper
# Conditions in all cases: 20 µM; 24 h
# Coprococcus comes = system: Coprococcus comes
# How it was run: (§1)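 Starting at OD600 0.05, gut bacterial monocultures in mGAM were grown anaerobically at 37 °C with 20 µM compound (1% DMSO) under pierced gas-permeable seals. OD600 was read every hour for 24 h, and the lowest OD of each curve was set to 0. Area under the growth curve was normalised to the plate median of solvent-only wells, or to row and column medians on the industrial chemical plate, and the median of three biological replicates grown on separate days is given.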
# Escherichia coli ED1a = system: Escherichia coli ED1a
# How it was run: as §1
# Escherichia coli IAI1 = system: Escherichia coli IAI1
# How it was run: as §1
# Eubacterium rectale = system: Eubacterium rectale
# How it was run: as §1
# [1] = system: Fusobacterium nucleatum subsp. animalis
# How it was run: as §1
# Lactobacillus gasseri = system: Lactobacillus gasseri
# How it was run: as §1
# Lactobacillus paracasei = system: Lactobacillus paracasei
# How it was run: as §1
# Odoribacter splanchnicus = system: Odoribacter splanchnicus
# How it was run: as §1
# [2] = system: Parabacteroides distasonis
# How it was run: as §1
# Parabacteroides merdae = system: Parabacteroides merdae
# How it was run: as §1
# Roseburia intestinalis = system: Roseburia intestinalis
# How it was run: as §1
# Streptococcus salivarius = system: Streptococcus salivarius
# How it was run: as §1
Structure (SMILES),growth AUC (Coprococcus comes),growth AUC (Escherichia coli ED1a),growth AUC (Escherichia coli IAI1),growth AUC (Eubacterium rectale),growth AUC [1],growth AUC (Lactobacillus gasseri),growth AUC (Lactobacillus paracasei),growth AUC (Odoribacter splanchnicus),growth AUC [2],growth AUC (Parabacteroides merdae),growth AUC (Roseburia intestinalis),growth AUC (Streptococcus salivarius)
COC(=O)C(C)Oc1ccc(Oc2ccc(C(F)(F)F)cn2)cc1 (stereo not drawn),0.977,1.02,1.02,1.06,1.12,0.958,0.98,1.02,0.821,0.963,0.956,0.96
N#CC(=NOCC1OCCO1)c1ccccc1,1.01,0.971,0.982,1.06,0.99,0.962,1.01,1.11,0.981,0.931,0.968,0.976
Br[C@@H]1CC[C@@H](Br)[C@@H](Br)CC[C@@H](Br)[C@@H](Br)CC[C@H]1Br,0.934,0.897,0.979,1,1.01,0.947,0.996,0.983,0.682 (active),0.931,1,0.521 (active)
O=c1oc(-c2ccccc2)nc2ccccc12,0.996,0.967,0.946,0.948,0.935,0.971,0.915,0.893,1.05,0.988,0.979,0.981
C#CCN(C)c1c(C#N)cnn1-c1nn2c(c1Cl)CCCC2,0.998,0.999,1.02,1.07,0.972,1.05,1.05,1.05,0.98,1.01,1.02,1.03
Cc1cc(CC(C)CC(C)(C)C)n(O)c(=O)c1.NCCO (stereo not drawn),0.995,1.04,1,0.788,1.02,0.971,1.01,0.997,1,1.03,0.995,1.02
COc1ccc(Oc2ccc(NC(=O)N(C)C)cc2)cc1,0.992,0.977,0.996,0.851,0.906,1.11,1.01,0.974,0.989,0.943,0.99,0.988
S=C([S-])NCCNC(=S)[S-].[Mn+2],0.998,1.03,1.03,1.02,1.04,0.994,1.16,1.06,1.02,1.03,0.96,1.07
O=C1NC(=O)c2ccccc21,1.02,1.02,1.02,0.984,1.05,1.06,1.04,0.89,1.02,1.02,1.11,1
CCCCOCN(C(=O)CS(=O)(=O)[O-])c1c(CC)cccc1CC.[Na+],0.957,0.973,0.991,0.975,0.947,0.914,0.957,0.938,1,0.962,0.935,0.97
CCCCC(CC)CN1C(=O)C2C(C1=O)[C@H]1C=C[C@@H]2C1 (mixture of isomers),1.03,1.01,1.03,0.93,1.01,1.06,1.04,1.03,0.79 (active),0.977,1.07,1
COC1CCC2(CC1)NC(=O)C(c1cc(C)ccc1C)C2O (stereo not drawn),1.04,1.03,1.03,1.11,1.16,0.99,1.03,1.01,1.07,1.02,0.974,1.04
COc1c(Cl)ccc(Cl)c1C(=O)O,1.01,0.99,0.986,0.912,0.914,1.26,0.919,0.978,1,1,0.976,1.03
CC(C)NS(=O)(=O)NC(=O)c1cc(NC(N)=O)c(F)cc1Cl,0.928,1.01,0.971,1.01,1,0.907,1.1,0.976,1.02,0.98,0.981,0.887

# Source: the supplement of paper PMC12669032
